Screening results: PubChem BioAssay, The Scripps Research Institute Molecular Screening Center
Shown are actives, neighbours in structure and some others; about 3.4% of the full set was active somewhere.
FBW7 act: FBW7 E3 ligase activators, primary screen, biochemical, AlphaScreen, human | F-box/WD repeat-containing protein 7 (Homo sapiens), Q969H0 | AlphaScreen FBW7–phospho-cyclin E peptide binding, activator screen | normalized activity (activation), % at 26.1 µM | hit rate 0.13% among 650,000 | AID 1259310, 2017; in the data active means normalized activity above about 1.9%;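 further: purified mutant Fbw7 with reduced substrate affinity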
Target sequence (Q969H0 whole entry, looked up): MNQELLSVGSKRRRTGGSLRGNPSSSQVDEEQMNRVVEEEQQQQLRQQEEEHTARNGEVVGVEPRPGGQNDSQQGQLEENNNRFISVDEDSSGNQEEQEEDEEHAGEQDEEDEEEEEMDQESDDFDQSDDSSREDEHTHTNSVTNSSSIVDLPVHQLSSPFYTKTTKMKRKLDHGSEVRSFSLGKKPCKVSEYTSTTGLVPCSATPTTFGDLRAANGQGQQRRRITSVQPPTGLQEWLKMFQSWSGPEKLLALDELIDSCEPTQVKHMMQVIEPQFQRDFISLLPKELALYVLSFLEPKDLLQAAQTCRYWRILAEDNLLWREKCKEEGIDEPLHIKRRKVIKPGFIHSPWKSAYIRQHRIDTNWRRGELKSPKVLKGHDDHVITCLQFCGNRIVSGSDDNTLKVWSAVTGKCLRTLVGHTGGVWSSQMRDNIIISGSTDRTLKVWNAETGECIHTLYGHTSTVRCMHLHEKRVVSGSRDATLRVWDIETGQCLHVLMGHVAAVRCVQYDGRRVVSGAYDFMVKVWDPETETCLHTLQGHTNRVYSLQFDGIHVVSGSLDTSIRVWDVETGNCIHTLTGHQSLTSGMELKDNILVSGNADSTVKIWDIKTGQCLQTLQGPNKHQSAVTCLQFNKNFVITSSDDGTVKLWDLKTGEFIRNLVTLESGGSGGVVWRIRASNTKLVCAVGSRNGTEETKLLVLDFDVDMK
TEAD-YAP block: TEAD-YAP interaction inhibition, primary screen, TEAD-YAP interaction inhibitor project, luminescence, HEK-TIYL cells | hit rate 1.4% among 640,000 | TEAD-Gal4/YAP UAS-luciferase luminescence | inhibition, % at 9.12 µM; in the data active means inhibition above about 32%;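 further: 0% = median of test compound wells and 100% = reference inhibitor wells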
GPR151 activ: activators of human GPR151, primary screen, cell-based, PathHunter beta-arrestin, luminescence; hit rate 1% among 650,000; G-protein coupled receptor 151 (Homo sapiens), Q8TDV0; activation, % at 11.2 µM; PathHunter beta-arrestin GPR151 cells; in the data active means activation above about 4.9%;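 further: 0% = median of compound wells and 100% = cells with positive control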
MITF primary: MITF inhibitors, primary screen, biochemical, AlphaScreen, human | inhibition, % at 2.6 µM | AID 1259374, 2018 | Microphthalmia-associated transcription factor (Homo sapiens), O75030 | hit rate 0.91% among 650,000 | AlphaScreen MITF homodimerization, bead proximity signal; in the data active means inhibition above about 50%;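 further: 0% = vehicle wells with protein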
* = called active by the depositor.

SMILES	FBW7 act	TEAD-YAP block	GPR151 activ	MITF primary
COCCN(CCOC)S(=O)(=O)c1ccc(C(=O)Nc2nc(-c3ccc(OC)cc3)cs2)cc1	0	1	-1	-7
Cc1ccc2nc(-c3cccc(N)c3)[nH]c2c1	0	60*	-8	0
Nc1nc(-c2ccc(O)c(O)c2)cs1	0	3	0	79*
CCC(Sc1nc2ccsc2c(=O)n1NC(=O)c1cccc(OC)c1)C(=O)Nc1cccc(C)c1 (centres undefined)	0	-37	0	-1
CCc1cccc(N=C2c3ccc([N+](=O)[O-])cc3C(=O)C2C(C)=O)c1 (centres undefined)	0	5	3	-6
COC(=O)c1c(N)sc(C(=O)Nc2cc(C)ccc2C)c1C	0	79*	-3	6
O=C(N/N=C/c1c(Sc2ccccc2)nc2ccccn2c1=O)c1ccccc1O	0	-11	1	7
CC1CCCCN1S(=O)(=O)c1ccc(NC(=O)CSc2nc3ccccc3o2)cc1 (centres undefined)	0	-1	-1	8
COc1ccc(S(=O)(=O)N2CCN(c3ccccc3F)CC2)cc1	0	-11	0	22
CCOc1ccc(-n2cc(-c3ccccc3)c3c(N4CCC(C(N)=O)CC4)ncnc32)cc1	0	4	1	9
C=C1CC[C@H](O)C/C1=C/C=C1\CCCC2(C)C1CCC2C(C)CCCC(C)C (some centres undefined)	0	-5	1	11
Cc1ccc2nc(=S)nc(-c3ccccc3)n2c1	0	70*	1	-6
c1ccc(OCCCn2ccnc2)cc1	0	7	0	-1
Cc1cnc(NCCN2CCOCC2)nc1NCc1cccc(C(F)(F)F)c1	0	32*	1	-6
Cc1ccc(C2=N/C(=C\c3ccccc3OC(=O)c3ccc(Br)cc3)C(=O)O2)cc1	0	37*	0	-7
NC(=O)c1sc2nc3cc4c(cc3cc2c1N)OCCO4	0	97*	-6	6
COc1ccc(Nc2cc(N3CCN(Cc4cc(Cl)ccc4OC)CC3)c3noc4c3c2C(=O)c2ccccc2-4)cc1	0	4	1	13
N#CC1=C(SCC(=O)OCc2ccccc2)NC(=O)CC1c1cccc([N+](=O)[O-])c1 (centres undefined)	0	-16	1	7
N/C(=N\OC(=O)c1ccc(F)cc1)c1ccc(Br)cc1	2.1*	1	1	1
COc1cc(CC(=O)N2CCC3(CC2)OCc2ccccc2O3)cc(OC)c1OC	0	38*	1	6
CCCCC(=O)Nc1ccc(Nc2nc(C)cc(N3CCCC3)n2)cc1	0	65*	0	-18
CCCNc1cc(-c2c(C)nn(C)c2C)nc(N)n1	0	40*	1	-7
CN1CCN(c2ccc(-c3ccc4c(-c5cccc(O)c5)[nH]nc4n3)cn2)CC1	0	96*	0	-5
Cc1ccc(Nc2c(Cl)c(Cl)nc(Cl)c2C(F)(F)F)cc1	0	67*	0	13
COc1ccc2c(c1)-c1c(ssc1=Nc1ccccc1C)C(C)(C)N2	-1	-8	0	12
SMILES	FBW7 act	TEAD-YAP block	GPR151 activ	MITF primary
Cc1nc(CN(C)C(=O)CCC2(Cc3ccc(Cl)cc3)CCC(=O)N2)cs1 (centres undefined)	1	-3	0	0
COc1ccc(/C=C2\C=C(c3ccccc3)N(c3ccccc3)C2=O)cc1	0	-48	1	4
NC(=O)c1cnn(-c2ccnc(NC(=O)Cc3ccc(F)cc3)c2)c1	0	75*	0	-17
O=C1COc2ccc(C(=O)COC(=O)c3cc(O)c(O)c(O)c3)cc2N1	0	2	2	82*
O=C(Nc1ccc(N2CCOCC2)cc1)c1csc(N2CCC(N3CCOCC3)CC2)n1	0	-24	0	0
Cc1ccc(OCC(=O)Nc2cccc(C(=O)O)c2)c(Br)c1	0	98*	-10	14
CC(=O)Nc1ccccc1NC(=O)COc1ccccc1	0	2	-2	-1
COc1cccc(COc2coc(C(=O)NC3CC3)cc2=O)c1	0	-11	0	-7
O=C(Oc1cccc(NC(=O)c2ccccc2Cl)c1)c1ccc2c(c1)OCO2	0	60*	2	-9
O=C(CC(=O)c1c[nH]c2ccccc12)c1ccccc1	0	-10	2	16
Cc1cccc(NC(=O)CCc2csc(NC(=O)c3ccc(F)cc3)n2)c1C	0	40*	2	3
Cc1ccc(-n2ncc3c(NCCCn4ccnc4)ncnc32)cc1C	0	-26	-1	19
Cn1c(C2COc3ccccc3O2)nc2cc(-c3ccncc3)ccc21 (centres undefined)	0	-31	0	-73
O=C(O)c1cc(NC(=O)c2ccc(Cl)cc2Cl)cc(C(=O)O)c1	0	13	4	0
O=C(NC1CCCC1)c1cc(COc2ccc3ncccc3c2)on1	0	40*	1	-4
Cn1nc(CC(=O)Nc2ccc3c(c2)OCCO3)c2ccccc2c1=O	0	50*	-1	-6
CCOCCCNCC(O)COc1c(Cl)cccc1Cl (centres undefined)	0	52*	-1	30
COc1ccc(-c2csc(NC(=O)c3cc(C)nn3C)n2)cc1	0	63*	0	0
NC(=O)c1cccc(-c2cnn3c(NCc4ccc(F)cc4)ccnc23)c1	0	23	1	21
Cc1ccc(C)c(Nc2cc(C(=O)NCCN3CCOCC3)c3ccccc3n2)c1	0	8	-1	18
CCOC(=O)/C=C/C(=O)Nc1ccc(S(=O)(=O)Nc2ccc(F)cc2)cc1	0	-1	0	7
COc1c(O)ccc(/C=N/NC(=O)c2cc(C)[nH]n2)c1[N+](=O)[O-]	0	-3	1	4
CCC(Sc1ccc2nnc(-c3ccccn3)n2n1)C(=O)OC (centres undefined)	7.2*	-14	2	15
COc1ccc(OC)c(-n2c(C)cc(/C=C3/C(=N)N4OC(C)=CC4=NC3=O)c2C)c1	0	48*	0	13
CC(=O)N1CCc2c(sc(NC(=O)c3ccccc3C)c2C#N)C1	0	51*	2	-3
SMILES	FBW7 act	TEAD-YAP block	GPR151 activ	MITF primary
COc1cc(Nc2nc(Nc3cnccn3)nc3c2ncn3-c2ccsc2)cc(OC)c1OC	0	38*	-2	21
CCOC(=O)c1cnc2ccc(OCC)cc2c1NCCCN(CC)CC	1	33*	0	-3
COC(=O)c1c(N)sc(C(=O)Nc2cccc(Cl)c2)c1C	0	72*	-6	-2
CCC(C)C1N=C2c3ccccc3N=C(SCC(=O)c3ccc(O)c(O)c3)N2C1=O (centres undefined)	0	0	0	61*
COc1ccc(N2C(=O)CC(NCC34CC5CC(CC(C5)C3)C4)C2=O)cc1 (centres undefined)	0	-3	1	8
COC(=O)C1=CN(C(C)C)C=C(C(=O)OC)C1c1ccccc1Br	2	-9	-1	3
CCOC(=O)c1ccc2nc(NC(=O)c3ccc(C(=O)OC)cc3)sc2c1	0	2	0	-4
